# Screening data: PubChem BioAssay, National Center for Advancing Translational Sciences (NCATS)
# Compounds with a hit are over-represented: about 12% of the library has one in this group of screens.
# L3MBTL1 block – qHTS Assay for the Inhibitors of L3MBTL1; Potency, µM (top dose mostly 57.1 µM), for the others: top-dose activity, negative = inhibition, most hits filed as inhibitors; AID 485360, 2010; actives 0.66% (n = 230,000); AlphaScreen L3MBTL1–H3K9me1 peptide binding; Lethal(3)malignant brain tumor-like protein 1 (Homo sapiens), Q9Y468; further: on the % scale 0 is the no-effect control and ±100 the full control effect; nearly all actives have a fitted effect of over 60% in size
#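 L3MBTL1 50 nM + b-AHA-H3(1-15)K9me1 75 nM, 30 min RT; compound added, 30 min RT; streptavidin donor/Ni-chelate acceptor beads 10 ug/mL each final, 30 min RT dark; AlphaScreen read.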
# Sfp inh – qHTS Assay for Inhibitors of Bacillus subtilis Sfp phosphopantetheinyl transferase (PPTase); actives 3.5% (n = 310,000); Potency, µM, for the others: largest response in the series, negative = inhibition, hits mostly inhibitors; 4'-phosphopantetheinyl transferase ffp (Bacillus subtilis), Q9F4F7; Biochemical Sfp PPTase activity, qHTS;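 further: the enzyme is Sfp with the accession as filed and its product quenches rhodamine fluorescence; 0% = enzyme reaction without inhibitor and -100% = no enzyme wells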
#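 With Hepes-Na pH 7.6 buffer containing 10 mM MgCl2, Sfp (15 nM) modified BHQ-2-YbbR (12.5 uM) using rhodamine-CoA (5 uM). Two reads 30 minutes apart at 525/598 nm yielded each well's rate.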
# BAZ2B inh – qHTS Assay for Inhibitors of BAZ2B; actives 4.4% (n = 360,000); Potency, µM (titrated, usually from 114 µM), for the others: at the top dose activity change, negative = inhibition, hits mostly inhibitors; AlphaScreen BAZ2B-H3K14Ac peptide displacement; further: on the % scale 0 is the no-effect control and ±100 the full control effect; nearly all actives have a fitted effect of over 60% in size
#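 AlphaScreen luminescence quantifies BAZ2B engagement of H3K14Ac peptide; the protein and biotinylated peptide are both at 50 nM final, buffer PBS pH 7.4 with 0.01% Tween-20, all steps at room temperature.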
# G9a inh – qHTS Assay for Inhibitors of Histone Lysine Methyltransferase G9a; G9a H3K9 monomethylation, AlphaScreen, 2 h; Histone-lysine N-methyltransferase EHMT2 (Homo sapiens), Q96KQ7; actives 8.8% (n = 350,000); Potency, µM (series often up to 102 µM), inactives show top-dose activity, negative = inhibition, actives largely listed as inhibitors; further: on the % scale 0 is the no-effect control and ±100 the full control effect; nearly all actives have a fitted effect of over 75% in size
# Target sequence (Q96KQ7 913-1193 limits assumed): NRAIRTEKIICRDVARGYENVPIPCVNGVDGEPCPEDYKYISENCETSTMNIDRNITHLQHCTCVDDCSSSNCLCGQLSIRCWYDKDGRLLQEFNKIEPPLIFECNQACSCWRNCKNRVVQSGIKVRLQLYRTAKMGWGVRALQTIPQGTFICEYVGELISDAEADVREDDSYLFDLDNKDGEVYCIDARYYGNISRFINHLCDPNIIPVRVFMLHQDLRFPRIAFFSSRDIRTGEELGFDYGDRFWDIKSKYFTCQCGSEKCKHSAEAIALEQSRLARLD
#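 AlphaScreen detection with an anti-monomethyl H3K9 antibody quantified product after a 2 h room-temperature reaction containing 500 nM biotinylated H3K9 peptide, 20 µM SAM and 20 nM enzyme, which had been preincubated 15 min with compound.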
# HP1b binding inh – HTS for Inhibitors of HP1-beta Chromodomain Interactions with Methylated Histone Tails; Potency, µM (highest dose often 114 µM), for inactives: top-dose activity change, negative = inhibition, actives largely listed as inhibitors; AlphaScreen HP1-beta / biotin-H3K9me3 peptide binding; actives 0.56% (n = 390,000); further: nearly all actives have a fitted effect of over 70% in size
# Target sequence (P83916 whole entry, looked up): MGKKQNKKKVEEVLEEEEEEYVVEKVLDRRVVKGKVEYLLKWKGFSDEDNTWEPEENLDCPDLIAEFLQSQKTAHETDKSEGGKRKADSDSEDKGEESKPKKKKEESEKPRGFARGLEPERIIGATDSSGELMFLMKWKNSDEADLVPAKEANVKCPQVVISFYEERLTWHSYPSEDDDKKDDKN
#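 Compound inhibition of the preformed complex between 50 nM HP1-beta and 50 nM biotinylated H3K9me3 peptide was read by AlphaScreen. Buffer was PBS pH 7.4 with 0.01% Tween-20. Incubations ran 30 min at room temperature, with 10 ug/mL donor/acceptor beads.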
# JMJD2A Tudor inh – qHTS Assay for Inhibitors of JMJD2A-Tudor Domain. Lysine-specific demethylase 4A (Homo sapiens), O75164. Potency, µM (titrated, usually from 114 µM), inactives show top-dose activity change, negative = inhibition, most hits filed as inhibitors. AID 504339, 2011. AlphaScreen JMJD2A-Tudor / H3K4me3 peptide binding. actives 4.4% (n = 390,000); further: on the % scale 0 is the no-effect control and ±100 the full control effect; nearly all actives have a fitted effect of over 50% in size
# * marks the source's active call; other numbers are inactive results; ? = inconclusive; / = no result given; [ ] = remark or other dose. The call rests on the fitted dose curve; in most records, active means well fitted curve in the direction sought with a large enough effect; inconclusive means small, poorly fitted or top-dose-only effect, or another doubt; inactive means no such curve, though single readings can be large; an effect the other way counts as inactive or inconclusive. Potency means the concentration at half of the fitted maximal effect.
SMILES,L3MBTL1 block,Sfp inh,BAZ2B inh,G9a inh,HP1b binding inh,JMJD2A Tudor inh
CC(C)c1ccc(OCC(=O)NNC(=S)NC(=O)C2CC2)cc1,/,-15.1%,-0.7%,-6.2%[12.7 µM],2.8%,-25.2%
CC(C)Oc1ccc(C(=O)N(Cc2ccc(N(C)C)cc2)C2CCS(=O)(=O)C2)cc1 (stereo unspecified),/,/,-33.8%,?,7.0%,-35.1%
CCOC(=O)C1CCCN(C2CC(=O)N(c3ccccc3)C2=O)C1 (stereo unspecified),8.0%,1.2%,2.5%,/,45.7%,2.3%
CCc1nnc(NC2=NCCC2)s1,/,56.2µM*,?,?,17.1%,70.8µM*
CCCSc1nnc(CSc2nc(C)cc(C)n2)n1C,0.5%,14.1%,-0.3%,-5.8%,0.8%,56.2µM*
O=C(N/N=C/c1ccccn1)c1cccs1,-35.1%,-98.3%,31.6µM*,-7.7%,31.5%,?
COc1ccc(C)cc1Nc1n[n+](C)c(-c2ccc(O)cc2O)s1,-4.2%,-7.3%,-27.6%,17.8µM*,47.0%,-16.9%
Cc1c(N=CC=Nc2c(C)n(C)n(-c3ccccc3)c2=O)c(=O)n(-c2ccccc2)n1C,8.0%,4.8%,-3.1%,-8.9%[59 µM],/,/
CC1=CC(=C2C(=O)c3ccccc3C2=O)C=C(C)N1Cc1ccco1,-6.4%,44.7µM*,-12.1%,40.6%[12.7 µM],-15.9%,-26.8%
CO[C@H]1COC(=O)C/C=C\[C@@H](C)COC(=O)[C@@H](OCc2ccccc2)/C=C\[C@@H]1C,/,-3.2%,/,/,/,/
S=C(NCC1CCCO1)NC1CCCCC1 (stereo unspecified),-18.3%,11.2µM*,?,50.1µM*,10.9%,-21.2%
Cc1c(C)n(Cc2ccccc2)c2ccc(C(=O)OCCCN(C)C)cc12,-20.4%,7.3%,-11.6%,8.8%,?,39.8µM*
CN(C1=C(N2CCCCC2)C(=O)c2ccccc2C1=O)c1ccccc1,/,-9.8%,2.82µM*,3.55µM*,?,3.98µM*
O=C(CCCc1c[nH]c2ccccc12)NCc1ccc2c(c1)OCO2,/,3.4%,-6.6%,-50.7%[59 µM],31.4%,-11.0%[11.4 µM]
CS(=O)(=O)N1Cc2ccccc2CC1C(=O)O (stereo unspecified),-18.0%,18.0%,?,39.8µM*,8.4%,-10.9%
COc1ccc(C2C(C(=O)c3sc(C)nc3C)=C(O)C(=O)N2CCN2CCOCC2)cc1 (stereo unspecified),-24.3%,-14.1%,16.7%,?,19.7%,50.1µM*
CCc1ccc2c(c1)C(C)=CC(C)(C)N2,/,-11.5%,?,?,-23.7%,?
CCCc1nnc(NS(=O)(=O)c2ccc(OC)cc2)s1,4.3%,?,-21.6%,44.7µM*,14.8%,-8.6%
O=C(NCCCN1CCOCC1)c1ccc2c(=O)n(Cc3ccccc3)c(=S)[nH]c2c1,/,4.8%,-26.1%,50.1µM*,39.0%,-9.7%
CC(=O)c1ccc(OCC(O)CN2CCN(CC(O)COc3ccc(C(C)=O)cc3)CC2)cc1 (stereo unspecified),12.0%,10.2%,2.6%,-0.8%[59 µM],15.5%,-0.8%
CCCCN1CCC[C@H]1CNC(=O)c1cc(C#N)c2ccccc2c1OC,/,0.6%,/,/,/,/
O=C(O)CCCCCNC(=O)c1ccc(Br)cc1,/,1.6%,?,50.1µM*,40.1%,-16.0%[57.1 µM]
Cc1cc(=O)[nH]c(N/N=C/c2ccccc2C(F)(F)F)n1,5.3%,-17.7%,-29.8%,?,24.0%,1.0%
CC(C)C[C@H]1CNC(=S)N1CC1CCN(CCCC2CCCC2)CC1,/,/,/,/,11.6%,-31.7%
COc1ccc(F)cc1S(=O)(=O)NCCc1c(C)[nH]c2c(Cl)cccc12,/,/,?,-0.7%[59 µM],6.8%,-32.6%
SMILES,L3MBTL1 block,Sfp inh,BAZ2B inh,G9a inh,HP1b binding inh,JMJD2A Tudor inh
CCN1CCN(C(=S)c2ccc(-c3ccccc3)cc2)CC1,-15.9%,22.4µM*,-29.0%,31.6µM*,-8.7%,-22.1%
Cc1cc(C(=O)CN2CCCCC2)c(C)n1-c1ccc(F)cc1,-5.4%,7.3%,?,-12.9%[59 µM],-14.0%,-28.9%
O=C1c2ccccc2C(=O)c2c1oc(C(F)(F)F)c2C(=O)c1ccccc1,7.8%,-9.9%,7.08µM*,3.98µM*,?,?
Cc1cc2oc(=O)cc(CN3CCC(C)CC3)c2cc1Cl,8.7%,-2.8%,-0.3%,-15.9%[59 µM],40.8%,5.3%
O=C(CCc1ccccc1)NNC(=O)c1ccccc1Br,4.3%,20.6%,-4.1%,28.2µM*,19.8%,-24.3%
COc1cccc(/C=C2\SC(=S)N(C(C)C(=O)NC3C=CS(=O)(=O)C3)C2=O)c1 (stereo unspecified),/,-2.7%,39.8µM*,?,-18.7%,?
O=C(NNc1ccc(Cl)cc1)c1sccc1Cl,9.5%,-10.5%,?,/,11.6%,?
CCCCNC(=S)N/N=C/c1ccc(C#N)cc1,-5.0%,13.6%,-20.9%,34.6%,?,89.1µM*
CC1=CC(C)(C)Nc2ccc(OC(=O)C(Cc3ccccc3)N3C(=O)c4ccccc4C3=O)cc21 (stereo unspecified),-20.3%,28.9%,?,?,?,?
CC(=O)Nc1cccc(C(=O)Nc2ccc(S(=O)(=O)NC3=NCCCCC3)cc2)c1,0.1%,/,4.2%,18.7%[0.501 µM],20.0%,-15.2%
COc1cc(C(=S)N2CCOCC2)cc(OC)c1OC(=O)Cc1ccc(F)cc1,3.1%,44.7µM*,?,3.16µM*,?,79.4µM*
O=S(=O)(NCc1nnc2ccccn12)c1ccc(Cl)cc1,-2.0%,/,7.3%,-8.1%[59 µM],48.6%,-1.5%
CC(C(=O)NC1C=CS(=O)(=O)C1)N1C(=O)/C(=C/c2ccc(Cl)cc2)SC1=S (stereo unspecified),/,?,22.4µM*,/,-25.7%,?
COc1cc(C(=O)Oc2c(Sc3ccc(C)cc3)c(C)nn2-c2ccccc2)cc(OC)c1OC,/,/,-14.6%,14.1µM*,41.9%,-29.4%
CCCCN(C(=O)c1cc(-c2ccncc2)nc2ccccc12)c1c(N)n(CC(C)C)c(=O)[nH]c1=O,-0.1%,/,/,/,30.6%,-14.5%
COc1ccc(Br)cc1CNC(=O)C1CCCCN1S(=O)(=O)c1ccc(F)cc1 (stereo unspecified),/,/,1.3%,-3.3%[59 µM],20.5%,-29.9%
COCCCNC(=S)N/N=C/c1ccccc1O,?,9.8%,10µM*,/,42.6%,56.2µM*
O=C1CSC(c2ccccc2F)N1 (stereo unspecified),/,0.4%,?,/,1.2%,-6.1%
Cc1cc(CNC(=O)CC2C(=O)NCCN2Cc2ccc(-c3ccccc3)cc2)nn1C (stereo unspecified),-6.2%,12.0%,-37.5%,-23.2%,38.8%,-13.3%
CC(C)=CCC/C(C)=C/CNC(=O)C[C@H]1C[C@H](C(=O)N2CCCCC2)[C@@]2(CCc3ccccc3)c3[nH]c4cc(-c5ccco5)ccc4c3CCN2C1=O,4.4%,/,/,/,7.5%,-34.8%
